# Test results reported in PubChem BioAssay AID2017 (National Center for Advancing Translational Sciences (NCATS), 2009).
# Records with an inconclusive call do not appear. Activity calls are given as the source filed them. Calls come from the whole dose curve; as a rule, active = well fitted curve in the direction sought with a large enough effect; inconclusive = small, poorly fitted or top-dose-only effect, or another doubt; inactive = no such curve, though single readings can be large or run the other way.
# Target: 4-diphosphocytidyl-2-C-methyl-D-erythritol kinase, chloroplastic (Arabidopsis thaliana) (UniProt O81014)
# Sequence (O81014 whole entry, looked up): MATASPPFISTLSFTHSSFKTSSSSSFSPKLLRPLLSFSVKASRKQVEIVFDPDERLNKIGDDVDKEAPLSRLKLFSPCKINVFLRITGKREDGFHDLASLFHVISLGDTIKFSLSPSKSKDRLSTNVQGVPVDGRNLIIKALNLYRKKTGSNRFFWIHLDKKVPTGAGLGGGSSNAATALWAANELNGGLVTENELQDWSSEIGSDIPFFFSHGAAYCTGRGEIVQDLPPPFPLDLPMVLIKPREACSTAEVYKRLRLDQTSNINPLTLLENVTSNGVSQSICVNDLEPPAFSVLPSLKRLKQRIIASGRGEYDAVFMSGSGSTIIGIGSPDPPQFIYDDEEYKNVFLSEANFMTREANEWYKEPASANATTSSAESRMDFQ
# Experiment: Confirmatory Assay for Inhibitors of Human Galactokinase (GALK): CDP-Me assay counterscreen
# Settings: ATP depletion, Kinase-Glo luminescence
# Source text: NIH Molecular Libraries Probe Production Centers Network [MLPCN] NIH Chemical Genomics Center [NCGC] MLPCN Grant: R03 MH085689-01 Assay Submitter (PI): Kent Lai (University of Utah School of Medicine, 50 N Mario Capecchi Drive, Salt Lake City, UT 84132) NCGC Assay Overview The GHMP kinase family is a unique class of important enzymes that plays an essential role in many metabolic processes. It contains more than 170 protein members among which are the galactokinase (GALK) and the CMK enzymes. GALK plays a crucial role in galactose processing and is a potential therapeutic target for Classic Galactosemia (OMIM: 230400). CMK is involved for the non-mevalonate synthesis of isoprenoids precursors and natural products like sterols or ubiquinones which are important to many biological functions. […]
# NCGC Assay Protocol Summary: Three uL/well of substrate solution (15 uM ATP, 30 uM CDP-ME, 20 mM HEPES pH8.0, 5 mM MgCl2, 40 mM KCl, 1 mM DTT, 0.01% BSA final concentration) was dispensed into 1536-well, assay plates (Greiner, solid white medium-binding plates) with Aurora Discovery BioRAPTR Flying Reagent Dispenser (FRD; Beckton-Dickenson). […] After 1 min, luminescence was detected with the ViewLux plate reader (Perkin Elmer, Waltham, MA) using a 1 sec exposure time and 2x binning settings.
smiles,measurement,value
COc1cc(/C=C2\C(=N)N3N=C(S(=O)(=O)CC(C)C)SC3=NC2=O)ccc1OC(=O)c1ccco1,Potency,29.8 µM (active)
